According to PubChem BioAssay AID1508619 (National Center for Advancing Translational Sciences (NCATS), 2020):
Inconclusive results are not listed. Activity calls are given as the source filed them. Calls follow the shape of the dose curve; as a rule, active = well fitted inhibition curve with a large enough effect; inconclusive = small, poorly fitted or top-dose-only effect; inactive = no such curve, though single readings can be large or run the other way.

experiment: Counterscreen qHTS for Identification of Calcium Integrin Binding Protein 1 (CIB1) Competitor; details: series mostly up to 114 µM; activity, negative = inhibition: at the top concentration
Text: Assay Provider: Ulhas P. Naik, PhD
Sidney Kimmel Medical College
Thomas Jefferson University, Philadelphia, PA
Primary function of platelets is to maintain hemostasis. At the site of vascular injury, platelets adhere to adhesive proteins such as collagen and von Willebrand factor. Adherent platelets are activated and generate soluble platelet agonists such as thrombin, ADP and thromboxane A2. Following exposure of circulating platelets to these agonists, results in platelet shape change, granule secretion and activation of platelet integrin alphaIIb-beta3. Ligand binding to activated integrin alphaIIb-beta3 triggers outside-in signaling, leading to platelet aggregation, stabilization of platelet plug, and clot retraction. Upon atherosclerotic plaque rupture also causes platelet plug formation, which underlies a number of cardiovascular diseases such as myocardial infraction and stroke. A number of anti-platelet drugs such as aspirin, clopidogrel, prasugrel, vorapaxar, and eptifibatide are currently available to prevent the thrombotic complications. However, these anti-platelet agents have several limitations including inherent variability in individual responses, developing resistance, and serious bleeding side effects. For these reasons they are not suitable for long-term protection. Based on the experiences with current anti-platelet drugs, it appears that the most useful therapeutic approach is to intersect the secondary responses such as integrin outside-in signaling or recruitment of platelets by TxA2 and secreted ADP. Compounds, which can largely preserve the primary hemostatic function of platelets but inhibit secondary response will be most desired therapeutic agents for treatment of cardiovascular disease.
CIB1 is a calcium integrin binding protein, which specifically interact with the alphaIIb subunit of integrin alphaIIb-beta3. Binding of CIB1 to alphaIIb regulates the outside-in signaling in platelets, which is needed for thrombus stabilization and thrombus growth. […] Therefore, we propose that discovery of a small molecule that can prevent the association of CIB1 and alphaIIb-beta3 will be a potential anti-platelet agent that can block the thrombus formation without undue effect on hemostasis.
To develop fluorescence polarization (FP) assay using fluorescently labeled alphaIIb peptide and CIB1 protein. Using FP assay characterize the binding affinity, competitive inhibition, and acceptable Z factor (0.5 to1) in order to perform the HTS to identify small molecule compound that can prevent CIB1 binding to platelet integrin alphaIIb-beta3. Active compounds were re-acquired and validated using confirmatory and counterscreens (using 100 nM scrambled peptide).
[1] Naik MU, Nigam A, Manrai P, et al. CIB1 deficiency results in impaired thrombosis: the potential role of CIB1 in outside-in signaling through integrin alpha IIb beta 3. J Thromb Haemost. 2009;7(11):1906-1914. doi:10.1111/j.1538-7836.2009.03581.
SEQUENCE No. (1, 2, 3, etc.); […] (e.g., Cells, Incubation, Reagent, etc.); VALUE and DESCRIPTION.
1; Reagent; 3 uL; Protein or buffer (4/3x)
2; Compound; 46 nL; Control inhibitor / compound library
3; Time; 15 min; Room temperature incubation
4; Reagent; 1 uL; Fluorescent labeled peptide (4x)
5; Time; 1000 rpm; Centrifuge
6; Time; 15 min; Room temperature incubation
7; Detection; Ex 480/ Em 540; ViewLux Fluorescence Read
NOTES (numbers refer to sequence above)
1; Protein Mixture: C1B1-GST (final concentrations of 1 uM). Buffer composition: 5 mM HEPES pH 7.4, 125 mM NaCl, 5 mM CaCl2, 0.01% Tween20.
2; Control Inhibitor: unlabeled peptide (final concentration range 17.4 nM to 572 uM). Compound Library final concentration range 18.3 nM to 114 uM.
3; Room temperature incubation.
4; Fluorescent Labeled Peptide: FITC-alphaIIb (final concentration of 100 nM). Sequence of Scrambled peptide: Acetyl-[…]-FITC (purity is 95.37%).
6; Room temperature incubation.
[…]
% is scaled to controls: 0 for no effect and ±100 for the full control effect; potency is read from the fitted curve at half-maximal effect.

SMILES | activity, negative = inhibition | Potency
O=C1C(I)=CC(=C(c2cc(I)c(O)c(I)c2)c2ccccc2C(=O)O)C=C1I | 334% (inactive) | 
O=c1oc2ccccc2c(O)c1C(CC(O)c1ccc(-c2ccc(Br)cc2)cc1)c1ccccc1 (stereo not given) | 79.8% (inactive) | 
CC1=C(O)C(=O)C=C2C1=CC=C1[C@@]2(C)CC[C@@]2(C)[C@@H]3C[C@](C)(C(=O)O)CC[C@]3(C)CC[C@]12C |  | 44.7 µM (active)
O=c1c(C2CC(c3ccc(-c4ccc(Br)cc4)cc3)Cc3ccccc32)c(O)sc2ccccc12 (stereo not given) | 88.6% (inactive) | 
COC[C@H]1OC(=O)c2coc3c2[C@@]1(C)C1=C(C3=O)C2CCC(=O)[C@@]2(C)C[C@H]1OC(C)=O (stereo not given in full) | -9.28% (inactive) | 
S=C(SSC(=S)N1CCCCC1)N1CCCCC1 | 19.7% (inactive) | 
CN(C)CCc1c[nH]c2cccc(O)c12 |  | 89.1 µM (active)
CN(C)C(=S)SSC(=S)N(C)C | 1.45% (inactive) | 
Cc1ccc([N+](=O)[O-])[c]2c1[O][Hg]2 | 131% (inactive) | 
C[CH2][Hg][S]c1ccccc1C(=O)O | -2.63% (inactive) | 
CC(=O)[O][Hg][c]1ccccc1 | 130% (inactive) | 
O=C1OC(c2ccc(O)c(S(=O)(=O)O)c2)(c2ccc(O)c(S(=O)(=O)O)c2)c2c(Br)c(Br)c(Br)c(Br)c21 | 42.2% (inactive) | 
N[C@@H](Cc1ccc(Oc2cc(I)c(O)c(I)c2)c(I)c1)C(=O)O | -9.7% (inactive) | 
CCCCCCCCCCCCCCCC[N+](C)(C)C | 4.61% (inactive) | 
COc1nn(CSP(=S)(OC)OC)c(=O)s1 | -8.92% [at 229 µM] (inactive) | 
